The values below come from the OligoGym collection.
Note: reference of the scale not given here.

The target in the first test is GPS1. The test is described as follows: pooled miR-30 sensor sort-seq; sequence = guide strand. The following applies: shRNA.
As to TACTGTTCCAGATCCAGGCTGG, the sensor-assay potency score (higher = more potent) is 0.176. Same read-out and setting: under TTGACATGGATCTGGTTGCGGA stands -0.378. The same measure, in the same setting: under TTGAAGGCTGCCGCCATCCTAT stands -1.18.

The sequence TTCATCTCGTCCAGCATCTTGA gave a sensor-assay potency score (higher = more potent) of -0.805.

With TTGCGCTGCAGCTCCTGCCGGT, the sensor-assay potency score (higher = more potent) was -0.804. Same read-out and setting: under TCCAGCTCCAAGAACAACTTGA stands -0.994.

For AACAACTTGAAGGAGCTGCTGG, the sensor-assay potency score (higher = more potent) is -0.415. The sequence TAGCACTTGAGGGCGTTGCTGA had a sensor-assay potency score (higher = more potent) of -0.484.

AAGAACAACTTGAAGGAGCTGC had a sensor-assay potency score (higher = more potent) of 0.981. Same read-out and setting: under TTGTAGTTCTTCAGGTCTGTGT stands -0.35.

The next test deals with GPT2. The test is described as above. To be noted: shRNA.
Turning to TTCACCTTCTGCAGCACCGTTT, the sensor-assay potency score (higher = more potent) is -0.638. Same read-out and setting: under TTCAGGATCGTAGAAATGCCGT stands -0.741; under TTGGTTAAACAGGTCTTCCGTC, 0.251; under TTAGCATCTTCTGGGAAGCTGG, -0.879. On the same count and under the same terms, under TAACAGATTCAGAGAACCCTGG stands 0.0686; under TTTCACCTTCTGCAGCACCGTT, -1.46. Still for that read-out and setting: under TTGGCAGGAATGAAGATCCGAG stands -0.485. TACAGCACCTTCTTGAAGGAGT: the sensor-assay potency score (higher = more potent) is -0.472.

For TCATGCAGTAGAACATGTCTGG, the sensor-assay potency score (higher = more potent) was 0.355. Sequence TCTGTAACCACACTCGCCCATG had a sensor-assay potency score (higher = more potent) of -1.08.

TTGATCACCTCCATGTAGCCTC came in with a sensor-assay potency score (higher = more potent) of 0.135.

The target in a further test is GPX1. The test is described as above. To be noted: shRNA.
TTGGGGTCGGTCATAAGCGCGG: the sensor-assay potency score (higher = more potent) is -1.09. In turn, ATTCTCGATAAGTAGTACCTTG had a sensor-assay potency score (higher = more potent) of -0.704.

As for AACATCGTTGCGACACACCGGA, the sensor-assay potency score (higher = more potent) is -0.00294. Still for that read-out and setting: under TTCATCTGGGTGTAGTCCCGGA stands -0.32. Still for that read-out and setting: under TTCGTTCTTGGCGTTCTCCTGA stands 0.781; under ACATCGTTGCGACACACCGGAG, -1.77; under AATCTCTTCGTTCTTGGCGTTC, -1.08. On the same count and under the same terms, under TTCAGAATCTCTTCGTTCTTGG stands 0.596; under TTCCAGGCAACATCGTTGCGAC, -1. As for ATTCAGAATCTCTTCGTTCTTG, the sensor-assay potency score (higher = more potent) worked out at 0.126. For TTTTCTATGAGTCACCGGGATT, the sensor-assay potency score (higher = more potent) is -1.88.

Turning to TAGGTTTAGAGGAAACACCCTC, the sensor-assay potency score (higher = more potent) was -0.561.

Another test addresses GPX2. The description is as above. To be noted: shRNA.
Consider TTGAGCTGGGTGAAGTCCCGGG, for which the sensor-assay potency score (higher = more potent) is -0.183. Still for that read-out and setting: under TTCCAGGCCACATCTGAGCGGC stands -0.521; under ATACTTGAGACTGTTCAGGATC, -0.893; under TCACATTTTTGGACAAGGGTGA, 0.0993.

The sequence TTGGACAAGGGTGAAGGTGGGC registered a sensor-assay potency score (higher = more potent) of 0.00355. Still for that read-out and setting: under TTGAAATCTACCTTCTCCCCAT stands 0.588; under TATTGGTCTCTTCTAGCAGAGT, -1.55.
